The values below come from PubChem BioAssay.

SMILES strings stand for the structures. Calls of active or inactive are those of the source. Unless noted, the rule behind the calls is not given here.

By remaining activity is commonly meant the signal under treatment as a percentage of the control signal.

Experiment [1] concerns Aerobactin synthetase IucA (Klebsiella pneumoniae). Nature of the experiment: inhibition of K. pneumoniae IucA enzyme – biochemical, Tocris library, absorbance (AID 1345561).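 Note: 100% = enzyme without compound and 0% = no enzyme.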 The following applies: purified IucA enzyme assay, absorbance (OD) read-out; stronger effect = lower value;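 tested at 8 µM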.
The nature of experiment [2]: viability loss with induced miR-34 in A549 – imaging, A549 dox-inducible miR-34, nuclei and caspase counts, primary screen (AID 1347080;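 active = compounds whose cell count with miR-34 switched on is under 0.7 times the count with it off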). The following applies: A549 miR-34 inducible, Hoechst nuclei count, 48 h.
The nature of experiment [3]: galactose survival enhancers in mitochondrial complex I cybrids – cell-based, galactose medium, ATP luminescence, primary screen (AID 1645843;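 active = z-score of at least 1.8 in each of two replicates, scored against plate mean and spread of sample wells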;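 note: positive z means more ATP and so rescue of galactose-driven cybrid death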). To be noted: complex I mutant cybrid cells, 72 h, stronger effect = higher value.
[4] abbreviates: stronger effect = lower value, cell number ratio, induced over uninduced.
[5] abbreviates: measured here: relative caspase fold change +Dox/-Dox.
Where [6] appears, read: measured here: total cells with miR-34 induction, stronger effect = lower value.
[7] abbreviates: measured here: total cells without miR-34 induction.

Regarding `OC[C@H]1O[C@@H](n2cnc3c(NC4CCCC4)ncnc32)[C@H](O)[C@@H]1O`, the remaining activity in experiment [1] is 123% (inactive). Moreover, the fold change in experiment [2] (setting [4]) was 0.882 (inactive); in experiment [2] (setting [5]) it was 0.89. In addition, the values for the cell count in experiment [2] (setting [6]) and in experiment [2] (setting [7]) were 9040 and 10200, respectively. Also, the z-score in experiment [3] was 0.51 (inactive).

As for `NC(C(=O)O)c1cc(O)cc(O)c1` (stereo not drawn), in experiment [1], the remaining activity is 101% (inactive). Further, the fold change is 0.987 (inactive) in experiment [2] (setting [4]) and 0.844 in experiment [2] (setting [5]). Besides, the cell count in experiment [2] (setting [6]) worked out at 9310; in experiment [2] (setting [7]) it was 9430. Moreover, the z-score in experiment [3] is -0.435 (inactive).

On to `O=c1[nH]ccc2c(S(=O)(=O)N3CCCNCC3)cccc12`, for which the remaining activity in experiment [1] is 105% (inactive). For the same compound, the fold change in experiment [2] (setting [4]) is 0.922 (inactive); in experiment [2] (setting [5]), 0.813. The cell count was 9480 in experiment [2] (setting [6]) and 10300 in experiment [2] (setting [7]). Further, the z-score in experiment [3] was -0.145 (inactive).

Consider `NC(=O)N/N=C/c1ccc(Oc2ccc(F)cc2)cc1`, for which the remaining activity in experiment [1] is 94.3% (inactive). The fold change is 0.798 (inactive) in experiment [2] (setting [4]) and 2.22 in experiment [2] (setting [5]). Moreover, the cell count came to 7090 in experiment [2] (setting [6]) and 8890 in experiment [2] (setting [7]). Moreover, the z-score in experiment [3] is 0.135 (inactive).

Consider `O=[N+]([O-])c1ccccc1S(=O)(=O)NCC1CCC(CNCC2CCc3ccccc3C2)CC1` (stereo not drawn), for which the remaining activity in experiment [1] is 97.1% (inactive). In addition, the fold change in experiment [2] (setting [4]) is 0.747 (inactive); in experiment [2] (setting [5]) it was 1.77. Moreover, the cell count in experiment [2] (setting [6]) was 2050; in experiment [2] (setting [7]) it was 2740. In addition, in experiment [3], the z-score was -0.675 (inactive).

For `CCC(=O)OCN1C(=O)C=CC1=O`, the remaining activity in experiment [1] was 92.2% (inactive). Also, the fold change in experiment [2] (setting [4]) was 0.956 (inactive); in experiment [2] (setting [5]), 1.17. Further, the cell count is 9240 in experiment [2] (setting [6]) and 9660 in experiment [2] (setting [7]). Besides, the z-score in experiment [3] is -0.205 (inactive).

As to `O=C(N/N=C/c1ccccc1O)c1ccccc1O`, the remaining activity in experiment [1] is 106% (inactive). For the same compound, the fold change in experiment [2] (setting [4]) is 0.984 (inactive); in experiment [2] (setting [5]), 1.5. Further, the cell count in experiment [2] (setting [6]) was 4010; in experiment [2] (setting [7]), 4070. Further, in experiment [3], the z-score is -0.59 (inactive).

Turning to `CC1=C(C(=O)OCCN(Cc2ccccc2)c2ccccc2)C(c2cccc([N+](=O)[O-])c2)C(P2(=O)OCC(C)(C)CO2)=C(C)N1` (stereo not drawn), the remaining activity in experiment [1] was 131% (inactive). For the same compound, the fold change in experiment [2] (setting [4]) is 0.992 (inactive); in experiment [2] (setting [5]), 1.07. The cell count in experiment [2] (setting [6]) worked out at 4790; in experiment [2] (setting [7]), 4830. Further, the z-score in experiment [3] was -0.9 (inactive).

As for `Nc1nc(NCCc2ccc(O)cc2)nc2nc(-c3ccco3)nn12`, the remaining activity in experiment [1] is 109% (inactive). The fold change in experiment [2] (setting [4]) was 0.809 (inactive); in experiment [2] (setting [5]) it was 1.15. Besides, the values for the cell count in experiment [2] (setting [6]) and in experiment [2] (setting [7]) were 6780 and 8380, respectively. The z-score in experiment [3] was -0.54 (inactive).

In the case of `CN(CCc1ccc(Cl)c(Cl)c1)CCN1CCCC1`, the remaining activity in experiment [1] was 108% (inactive). Besides, the results for the fold change in experiment [2] (setting [4]) and in experiment [2] (setting [5]) were 1.01 (inactive) and 0.63, respectively. Further, the cell count was 8830 in experiment [2] (setting [6]) and 8750 in experiment [2] (setting [7]). The z-score in experiment [3] is -1.06 (inactive).

Take `O=C1C(c2ccccn2)=[N+]([O-])c2ccccc21`: in experiment [1], the remaining activity was 123% (inactive). Besides, the fold change was 0.941 (inactive) in experiment [2] (setting [4]) and 0.616 in experiment [2] (setting [5]). Besides, the cell count in experiment [2] (setting [6]) came out at 8260; in experiment [2] (setting [7]), 8780. Also, the z-score in experiment [3] was -0.62 (inactive).

Turning to `C[C@@H](NCc1cc(Br)cc2[nH]c(=O)c(=O)[nH]c12)P(=O)(O)O`, the remaining activity in experiment [1] was 104% (inactive). The fold change in experiment [2] (setting [4]) is 0.887 (inactive); in experiment [2] (setting [5]), 1.3. For the same compound, the cell count in experiment [2] (setting [6]) is 8900; in experiment [2] (setting [7]) it was 10000. In addition, the z-score in experiment [3] is -0.07 (inactive).

As to `N[C@H]1CCN(O)C1=O`, the remaining activity in experiment [1] was 122% (inactive). Also, the fold change in experiment [2] (setting [4]) is 1.02 (inactive); in experiment [2] (setting [5]) it was 0.709. Also, the cell count in experiment [2] (setting [6]) is 8480; in experiment [2] (setting [7]), 8300. Also, in experiment [3], the z-score was -0.005 (inactive).

On to `O=C(Nc1ccccc1)C12CC1/C(=N\O)c1ccccc1O2` (stereo not drawn), for which the remaining activity in experiment [1] was 107% (inactive). Further, the results for the fold change in experiment [2] (setting [4]) and in experiment [2] (setting [5]) were 0.911 (inactive) and 0.471, respectively. Further, the cell count in experiment [2] (setting [6]) was 7010; in experiment [2] (setting [7]) it was 7700. For the same compound, in experiment [3], the z-score was 0.135 (inactive).

`O=C1C=CC(=O)C2=C1C1c3ccccc3C2c2ccccc21`: the remaining activity in experiment [1] is 104% (inactive). The fold change is 0.889 (inactive) in experiment [2] (setting [4]) and 1.44 in experiment [2] (setting [5]). The cell count in experiment [2] (setting [6]) is 6130; in experiment [2] (setting [7]) it was 6900. Also, the z-score in experiment [3] was -0.705 (inactive).

As for `O=C(O)/C=C1\CCCc2ccccc2C1O` (stereo not drawn), in experiment [1], the remaining activity was 103% (inactive). Further, the fold change in experiment [2] (setting [4]) is 0.917 (inactive); in experiment [2] (setting [5]), 0.874. Besides, the cell count in experiment [2] (setting [6]) came out at 8860; in experiment [2] (setting [7]) it was 9660. The z-score in experiment [3] is -0.145 (inactive).

`CC(=O)OCCNC(=O)c1cccnc1`: the remaining activity in experiment [1] was 106% (inactive). The fold change in experiment [2] (setting [4]) is 0.936 (inactive); in experiment [2] (setting [5]) it was 0.614. In addition, the cell count came out at 9480 in experiment [2] (setting [6]) and 10100 in experiment [2] (setting [7]). For the same compound, in experiment [3], the z-score was 0.15 (inactive).

As to `CCOC(=O)c1c(C)[nH]c2ccc3c(c12)CN1CCc2cc(OC)ccc2C1O3` (stereo not drawn), the remaining activity in experiment [1] was 112% (inactive). The fold change in experiment [2] (setting [4]) is 0.942 (inactive); in experiment [2] (setting [5]), 0.667. The results for the cell count in experiment [2] (setting [6]) and in experiment [2] (setting [7]) were 3940 and 4180, respectively. For the same compound, the z-score in experiment [3] is -0.785 (inactive).

With `Nc1c(S(=O)(=O)O)cc(Nc2cccc3ccccc23)c2c1C(=O)c1ccccc1C2=O`, in experiment [1], the remaining activity is 109% (inactive). The fold change in experiment [2] (setting [4]) is 0.981 (inactive); in experiment [2] (setting [5]) it was 1.43. In addition, the figures for the cell count in experiment [2] (setting [6]) and in experiment [2] (setting [7]) were 9410 and 9590, respectively. In experiment [3], the z-score was 3.16 (active).

Turning to `O=C(Nc1ccc(C(F)(F)F)cn1)N1CCN(c2ncccc2C(F)(F)F)CC1`, in experiment [1], the remaining activity is 86.8% (inactive). Besides, the fold change in experiment [2] (setting [4]) was 0.952 (inactive); in experiment [2] (setting [5]), 1.39. The cell count in experiment [2] (setting [6]) is 6230; in experiment [2] (setting [7]), 6540. The z-score in experiment [3] is -0.475 (inactive).

As for `CCN(CC)c1ccc(/C=N/NC(=O)c2ccc(O)cc2)cc1`, the remaining activity in experiment [1] was 100% (inactive). The fold change in experiment [2] (setting [4]) is 0.945 (inactive); in experiment [2] (setting [5]), 1.02. Moreover, the cell count in experiment [2] (setting [6]) is 5490; in experiment [2] (setting [7]) it was 5810. The z-score in experiment [3] is 0.055 (inactive).

As for `NC(C(=O)O)c1ccc(C(=O)O)c(O)c1` (stereo not drawn), the remaining activity in experiment [1] was 93.9% (inactive). The fold change in experiment [2] (setting [4]) is 0.966 (inactive); in experiment [2] (setting [5]), 1.12. For the same compound, the values for the cell count in experiment [2] (setting [6]) and in experiment [2] (setting [7]) were 9030 and 9350, respectively. For the same compound, the z-score in experiment [3] is -0.31 (inactive).

With `Clc1ccccc1CNCC1CCC(CNCc2ccccc2Cl)CC1` (stereo not drawn), the remaining activity in experiment [1] was 103% (inactive). Besides, the fold change in experiment [2] (setting [4]) is 0.98 (inactive); in experiment [2] (setting [5]) it was 0.883. For the same compound, the cell count in experiment [2] (setting [6]) was 7550; in experiment [2] (setting [7]) it was 7700. Also, the z-score in experiment [3] is -0.795 (inactive).

In the case of `OC[C@H]1O[C@@H](n2cnc3c(N[C@H]4CCC[C@@H]4O)ncnc32)[C@H](O)[C@@H]1O`, the remaining activity in experiment [1] is 116% (inactive). Besides, the fold change is 0.959 (inactive) in experiment [2] (setting [4]) and 0.92 in experiment [2] (setting [5]). Besides, the cell count in experiment [2] (setting [6]) was 8820; in experiment [2] (setting [7]) it was 9190. Besides, in experiment [3], the z-score is 0.09 (inactive).

With `Cc1nc2c(c(=O)[nH]1)CSCC2`, the remaining activity in experiment [1] is 100% (inactive). For the same compound, the figures for the fold change in experiment [2] (setting [4]) and in experiment [2] (setting [5]) were 0.983 (inactive) and 1.6, respectively. Moreover, the cell count in experiment [2] (setting [6]) is 9080; in experiment [2] (setting [7]) it was 9230. Besides, the z-score in experiment [3] is -0.035 (inactive).

Regarding `COCCNC(=O)COc1ccc(OCCNC[C@@H](O)COc2ccccc2)cc1`, the remaining activity in experiment [1] is 95.4% (inactive). In addition, the fold change is 0.88 (inactive) in experiment [2] (setting [4]) and 0.916 in experiment [2] (setting [5]). Further, the cell count in experiment [2] (setting [6]) was 8400; in experiment [2] (setting [7]), 9540. Further, the z-score in experiment [3] was 0.13 (inactive).

Take `N=C(N)c1ccc(N2CCN(C3CCN(CC(=O)O)CC3)CC2)cc1`: the remaining activity in experiment [1] was 115% (inactive). Moreover, the fold change in experiment [2] (setting [4]) was 1 (inactive); in experiment [2] (setting [5]), 0.72. For the same compound, the cell count in experiment [2] (setting [6]) came to 9390; in experiment [2] (setting [7]) it was 9350. In addition, the z-score in experiment [3] is -0.165 (inactive).

Consider `c1ccc(Oc2nc(NC3CCCCC3)c3[nH]cnc3n2)cc1`, for which the remaining activity in experiment [1] was 110% (inactive). For the same compound, the fold change in experiment [2] (setting [4]) is 0.921 (inactive); in experiment [2] (setting [5]), 1.13. For the same compound, the figures for the cell count in experiment [2] (setting [6]) and in experiment [2] (setting [7]) were 7420 and 8060, respectively. In addition, the z-score in experiment [3] was -0.49 (inactive).
